Inconclusive results are not listed. Calls of active or inactive are those of the source.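 Rule for the calls, unless noted: active = inhibition above 54%, about 3 SD of non-fluorescent compounds; inactive = the rest.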

Consider 5 compounds from PubChem BioAssay.

Assay [1] in a line: yeast TOR pathway RPL19A-GFP modulators, primary screen, cell-based, S. cerevisiae, multiplex flow cytometry (AID 1862; in the data active = percent of DMSO control GFP below about 86%;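 note: lower values mimic rapamycin by blocking the RPL19A rise seen in DMSO cells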). The settings on record: S. cerevisiae RPL19A-GFP strain, flow cytometry fluorescence, 3 h; at 10 µM; stronger effect = lower value. A general note: In flow cytometry, cells or beads pass a laser one at a time.
The nature of assay [2]: modulators of MEP2-GFP levels in yeast, primary screen, S. cerevisiae, multiplex flow cytometry (AID 1867;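 active = GFP response, as percent of the DMSO control, above the screen-wide mean plus 3 SD, about 139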;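 note: median GFP channel fluorescence of barcode-gated MEP2-GFP cells measured by flow cytometry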). Conditions: S. cerevisiae MEP2-GFP strain, 3 h, at 10 µM, stronger effect = higher value, 100% means same as DMSO wells.
Assay [3] in a line: modulators of CIT2-GFP expression in yeast, primary screen, S. cerevisiae, GFP fusion, multiplex flow cytometry (AID 1870;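 active = percent response above a set limit, the screen-wide mean plus 3 SD, cut at about 130% in these data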;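 note: barcoded CIT2-GFP strain pooled with four other GFP strains with rapamycin as positive control; median GFP fluorescence per well over plate mean of DMSO wells so 100% = DMSO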). Conditions: 3 h, at 10 µM, stronger effect = higher value.
A short description of assay [4]: modulators of LAP4-GFP expression in yeast, primary screen, S. cerevisiae, multiplex flow cytometry (AID 1873;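 active = GFP signal, as percent of the solvent control, above the screen mean plus 3 SD, about 149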). The settings on record: 3 h, at 10 µM, stronger effect = higher value.
The nature of assay [5]: modulators of AGP1-GFP expression in yeast TOR pathway, primary screen, cell-based, multiplex flow cytometry, S. cerevisiae (AID 1887;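 active = GFP signal above the screen-wide mean plus 3 SD, that is over about 124.5% of the solvent control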;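 note: AGP1-GFP fusion strain of S. cerevisiae within a five-strain barcoded multiplex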). Conditions: 3 h, at 10 µM, stronger effect = higher value.
A short description of assay [6]: inhibitors of CD8+ T cell-vesicle binding, pilot screen, LFA-1/ICAM-1 modulator project, MLPCN validation set, flow cytometry (AID 2523;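 active = response below a set limit, under 55% cells CD8-positive and vesicle-bound, and CD8 cells' 90th-percentile brightness under 279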;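 for vesicle binding response: mean PE anti-B7-1 fluorescence of CD8+ cells relative to row control; 100% = QL9-loaded vesicles with DMSO vehicle in the same plate row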). Conditions: 2C mouse CD8+ T cells, at 7 µM, stronger effect = lower value; double positive events: measured here: CD8+/vesicle+ event percentage.
The target of assay [7] is Integrin beta-1 (Homo sapiens) + Integrin alpha-4 (Homo sapiens) (UniProt P13612+P05556). Nature of the assay: inhibition of HUTS-21 binding to VLA-4, pilot screen, VLA-4 allosteric modulator project, U937 cells, HUTS-21 mAb, flow cytometry, validation set (AID 2674;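 active = inhibition above 50%, about 3 SD of the validation set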;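 note: antibody binding induced by the VLA-4 ligand LDV present at three times its Kd; 0% = LDV ligand with antibody and no compound and 100% = antibody without LDV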). The settings on record: HUTS-21 LIBS mAb binding, at 6.7 µM, stronger effect = higher value, binding induced by LDV ligand.

Assay [8] is described as follows: superoxide lowering in aged yeast cells, pilot screen, validation compound set (AID 2706;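 active = superoxide response below 65% of plate, a cut near 3 SD across the whole screen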;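 note: yeast exposed to compound for one week at 30 degrees C before staining; 100% = mean of all compound wells on the same plate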). The settings on record: S. cerevisiae aging, superoxide DHE fluorescence; at 10 µM; stronger effect = lower value.
Assay [9] concerns the target Beta-adrenergic receptor kinase 1 (Homo sapiens) (UniProt P25098). Nature of the assay: GRK2 binders displacing RNA aptamer, biochemical, validation, human GRK2, bead flow cytometry (AID 488806;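 active = aptamer binding inhibition above 30%, about 3 SD of noise from non-fluorescent compounds; inactive = inhibition at or below 30%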). The settings on record: bead-bound GRK2, FAM-aptamer displacement, at 10 µM, stronger effect = higher value.
For assay [10], the target named is Beta-2 adrenergic receptor (Homo sapiens) (UniProt P07550). The assay is described as follows: beta2AR agonists driving receptor internalization, pilot screen, cell-based, FAP fluorogen, flow cytometry, validation set (AID 504459;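 active = percent response above 42, roughly 3 SD of non-fluorescent test compounds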;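 note: agonist-driven loss of surface beta2AR via internalization measured by FAP dye flow cytometry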). Conditions: Am2.2-beta2AR cells, FAP surface receptor flow cytometry; at 10 µM; stronger effect = higher value.
The target in assay [11] is AP-2 complex subunit beta (Homo sapiens) (UniProt P63010). The assay is described as follows: inhibitors of arrestin peptide binding to AP2, pilot screen, biochemical, validation set, GST-AP2 beads, flow cytometry (AID 504541).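 Note: AP2 carries R879A mutation and is captured from E. coli lysate; bead-bound FITC arrestin peptide fluorescence measuring arrestin peptide binding to AP2; 0% = DMSO wells and 100% = excess unlabeled arrestin peptide control.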 Conditions: FITC arrestin peptide, at 10 µM, stronger effect = higher value, AP2 beta2 appendage fragment, R879A mutant.
The nature of assay [12]: yeast V-ATPase proton transport modulators, S. cerevisiae, pHLuorin, HTS validation (AID 504600; in the data active = response above about 15%;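 note: plate controls were DMSO for no effect and reference compound for full effect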). The settings on record: S. cerevisiae pHLuorin cytosolic pH, at 10 µM, stronger effect = higher value.
In assay [13] the test system is anti-desmoglein-3 scFv antibody binding to human DSG3. The assay is described as follows: inhibitors of anti-DSG3 scFv binding to DSG3, pilot screen, biochemical, validation compound set, bead-based, flow cytometry (AID 588368;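 active = binding below the plate cutoff, the plate median minus 3 SD, with a reading above zero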;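 note: signal is the median channel fluorescence of bead-bound GFP antibody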). Conditions: Protein G beads, DSG3-Fc, scFv-GFP binding, at 10 µM, stronger effect = lower value.
Assay [14] in a line: inhibitors of fungal efflux pumps CDR1, CDR2, MDR1, pilot screen, validation compound set, multiplex, phenotypic (AID 588506;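 active = efflux inhibition above 0.42, the validation set average plus 4 SD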;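 note: Nile Red retained in cells so higher fluorescence means more efflux inhibition; 0 = negative control wells and 1 = enniatin B 25 µM full block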). The settings on record: S. cerevisiae pump-expressing triplex, Nile Red efflux flow cytometry; at 10 µM; stronger effect = higher value; the pumps come from Candida albicans.
Assay [15] has as its target ATP-binding cassette sub-family B member 6 (Homo sapiens) (UniProt Q9NP58). Nature of the assay: ABCB6 transporter inhibitors, pilot screen, K562-ABCB6 cells, flow cytometry, validation set (AID 588550;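 active = inhibition above the screen-wide mean plus 3 SD, about 51%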;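 note: 0% = DMSO wells and 100% = benzethonium chloride 70 µM positive control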). Conditions: K562-ABCB6 porphyrin accumulation, 1 h, at 10 µM, stronger effect = higher value.
Assay [16] in a line: promoters of myeloid differentiation in arrested cells, primary screen, cell-based, GFP/MAC1 double positive, flow cytometry, validation set (AID 588685;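 active = differentiation response of at least 50%, scaled between solvent and reference control, from cells with both markers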;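 note: compound exposure lasts four days before antibody staining and flow analysis; 0% = DMSO wells and 100% = 5 µM fulvestrant positive control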). Conditions: ER-HoxA9 marrow cells, stronger effect = higher value, normalized: vehicle 0, fulvestrant 100.

Beta-2 adrenergic receptor (Homo sapiens), sequence (P07550 whole entry, looked up): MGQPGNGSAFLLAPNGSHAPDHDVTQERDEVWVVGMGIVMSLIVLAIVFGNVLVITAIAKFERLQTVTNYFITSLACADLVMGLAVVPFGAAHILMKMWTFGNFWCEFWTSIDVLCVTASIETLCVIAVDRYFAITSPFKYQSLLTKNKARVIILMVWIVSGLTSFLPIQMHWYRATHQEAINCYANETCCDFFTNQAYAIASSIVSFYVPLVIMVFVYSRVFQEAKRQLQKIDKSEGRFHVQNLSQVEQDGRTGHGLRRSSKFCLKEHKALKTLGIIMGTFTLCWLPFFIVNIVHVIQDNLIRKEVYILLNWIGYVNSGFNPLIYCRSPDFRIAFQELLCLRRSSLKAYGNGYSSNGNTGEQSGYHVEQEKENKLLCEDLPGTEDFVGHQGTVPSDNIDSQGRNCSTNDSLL
Beta-adrenergic receptor kinase 1 (Homo sapiens), sequence (P25098 whole entry, looked up): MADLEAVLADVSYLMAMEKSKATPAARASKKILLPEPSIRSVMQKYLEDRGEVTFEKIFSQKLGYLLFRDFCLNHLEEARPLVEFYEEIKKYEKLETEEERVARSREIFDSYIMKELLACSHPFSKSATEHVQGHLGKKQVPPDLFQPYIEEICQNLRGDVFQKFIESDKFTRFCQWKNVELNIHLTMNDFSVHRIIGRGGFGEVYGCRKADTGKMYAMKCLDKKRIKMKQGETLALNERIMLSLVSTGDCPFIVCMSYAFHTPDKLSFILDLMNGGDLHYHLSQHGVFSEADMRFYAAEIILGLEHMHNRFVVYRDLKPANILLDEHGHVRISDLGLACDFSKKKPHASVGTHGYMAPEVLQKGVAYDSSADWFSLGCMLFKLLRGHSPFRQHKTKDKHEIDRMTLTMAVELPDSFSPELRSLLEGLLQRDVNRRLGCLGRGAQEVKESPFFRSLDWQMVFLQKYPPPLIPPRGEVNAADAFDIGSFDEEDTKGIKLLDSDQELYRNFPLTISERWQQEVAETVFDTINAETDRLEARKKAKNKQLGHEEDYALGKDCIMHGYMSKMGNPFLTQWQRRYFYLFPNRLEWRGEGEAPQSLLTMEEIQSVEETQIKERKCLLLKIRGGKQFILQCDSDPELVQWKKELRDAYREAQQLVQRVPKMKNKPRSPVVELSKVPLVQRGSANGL
Integrin beta-1 (Homo sapiens) + Integrin alpha-4 (Homo sapiens), sequence (P05556 whole entry, looked up): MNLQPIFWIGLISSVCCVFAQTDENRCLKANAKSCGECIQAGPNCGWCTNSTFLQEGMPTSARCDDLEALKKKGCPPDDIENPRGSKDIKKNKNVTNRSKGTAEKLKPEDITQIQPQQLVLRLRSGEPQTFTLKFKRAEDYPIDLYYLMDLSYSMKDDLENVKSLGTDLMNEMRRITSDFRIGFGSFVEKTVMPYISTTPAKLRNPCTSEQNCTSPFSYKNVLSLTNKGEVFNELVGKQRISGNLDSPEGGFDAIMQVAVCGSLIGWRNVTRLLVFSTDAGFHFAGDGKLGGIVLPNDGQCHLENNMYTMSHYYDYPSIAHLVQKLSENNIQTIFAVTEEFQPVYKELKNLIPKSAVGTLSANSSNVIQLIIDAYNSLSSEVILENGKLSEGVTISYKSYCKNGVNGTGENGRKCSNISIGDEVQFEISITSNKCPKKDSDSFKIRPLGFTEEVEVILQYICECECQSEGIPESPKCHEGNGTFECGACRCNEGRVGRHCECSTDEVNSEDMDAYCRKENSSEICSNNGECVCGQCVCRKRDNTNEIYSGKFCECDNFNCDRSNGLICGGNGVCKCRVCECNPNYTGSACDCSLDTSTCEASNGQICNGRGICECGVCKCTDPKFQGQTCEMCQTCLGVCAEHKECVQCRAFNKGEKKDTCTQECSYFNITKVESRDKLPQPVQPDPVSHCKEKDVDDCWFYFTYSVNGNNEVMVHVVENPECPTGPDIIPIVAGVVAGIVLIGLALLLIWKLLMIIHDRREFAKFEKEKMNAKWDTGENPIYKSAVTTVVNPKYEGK
Integrin beta-1 (Homo sapiens) + Integrin alpha-4 (Homo sapiens), sequence (P13612 whole entry, looked up): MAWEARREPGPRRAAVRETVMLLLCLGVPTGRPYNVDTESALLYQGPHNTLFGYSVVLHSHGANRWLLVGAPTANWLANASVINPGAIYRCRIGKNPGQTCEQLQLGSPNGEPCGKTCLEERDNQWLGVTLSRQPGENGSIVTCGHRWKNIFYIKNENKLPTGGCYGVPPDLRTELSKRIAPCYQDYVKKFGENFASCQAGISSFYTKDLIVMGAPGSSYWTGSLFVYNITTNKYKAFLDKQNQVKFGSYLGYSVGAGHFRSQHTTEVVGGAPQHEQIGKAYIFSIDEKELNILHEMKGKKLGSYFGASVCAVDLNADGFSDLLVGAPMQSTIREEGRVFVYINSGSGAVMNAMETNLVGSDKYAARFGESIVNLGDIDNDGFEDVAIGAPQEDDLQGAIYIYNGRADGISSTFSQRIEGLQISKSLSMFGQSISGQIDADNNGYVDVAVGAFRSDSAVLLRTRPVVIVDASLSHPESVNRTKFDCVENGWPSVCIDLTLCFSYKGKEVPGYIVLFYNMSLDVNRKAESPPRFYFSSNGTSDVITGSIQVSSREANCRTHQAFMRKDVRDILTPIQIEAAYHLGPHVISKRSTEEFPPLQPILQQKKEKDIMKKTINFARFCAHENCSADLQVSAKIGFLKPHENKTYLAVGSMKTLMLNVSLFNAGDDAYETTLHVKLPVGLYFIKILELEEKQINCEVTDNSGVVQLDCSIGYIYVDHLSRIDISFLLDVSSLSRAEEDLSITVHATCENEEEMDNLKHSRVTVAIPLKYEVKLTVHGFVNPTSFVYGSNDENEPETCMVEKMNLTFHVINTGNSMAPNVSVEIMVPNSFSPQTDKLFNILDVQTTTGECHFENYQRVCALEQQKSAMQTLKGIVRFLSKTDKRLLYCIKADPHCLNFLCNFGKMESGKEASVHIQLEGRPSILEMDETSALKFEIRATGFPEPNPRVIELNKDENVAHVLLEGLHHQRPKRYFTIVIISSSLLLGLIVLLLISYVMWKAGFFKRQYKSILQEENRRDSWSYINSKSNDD
AP-2 complex subunit beta (Homo sapiens), sequence (P63010 whole entry, looked up, the tested form may be a part, one chain of several): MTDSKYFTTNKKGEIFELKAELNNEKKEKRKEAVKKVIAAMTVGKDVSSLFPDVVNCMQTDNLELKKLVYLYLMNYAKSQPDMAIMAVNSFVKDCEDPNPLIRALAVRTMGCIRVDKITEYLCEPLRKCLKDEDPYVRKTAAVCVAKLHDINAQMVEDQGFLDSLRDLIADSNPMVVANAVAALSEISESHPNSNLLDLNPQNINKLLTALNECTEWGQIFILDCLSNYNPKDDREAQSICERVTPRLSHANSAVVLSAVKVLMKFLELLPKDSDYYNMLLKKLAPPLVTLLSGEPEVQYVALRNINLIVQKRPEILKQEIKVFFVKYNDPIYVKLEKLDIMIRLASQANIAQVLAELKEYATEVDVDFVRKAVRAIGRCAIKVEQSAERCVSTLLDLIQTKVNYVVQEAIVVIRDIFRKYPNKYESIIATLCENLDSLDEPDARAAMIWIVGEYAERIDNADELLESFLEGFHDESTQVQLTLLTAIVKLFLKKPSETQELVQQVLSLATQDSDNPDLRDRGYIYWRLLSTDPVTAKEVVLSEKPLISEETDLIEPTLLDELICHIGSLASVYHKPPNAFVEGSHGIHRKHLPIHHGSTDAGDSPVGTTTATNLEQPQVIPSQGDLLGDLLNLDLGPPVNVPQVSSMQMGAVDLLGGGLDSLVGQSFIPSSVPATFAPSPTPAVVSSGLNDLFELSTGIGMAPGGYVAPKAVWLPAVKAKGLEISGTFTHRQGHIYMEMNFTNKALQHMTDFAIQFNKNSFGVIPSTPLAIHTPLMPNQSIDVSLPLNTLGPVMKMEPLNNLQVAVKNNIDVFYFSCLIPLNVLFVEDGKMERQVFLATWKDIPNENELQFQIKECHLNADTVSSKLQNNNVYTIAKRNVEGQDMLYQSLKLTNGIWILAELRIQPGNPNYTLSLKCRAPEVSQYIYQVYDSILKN
ATP-binding cassette sub-family B member 6 (Homo sapiens), sequence (Q9NP58 whole entry, looked up): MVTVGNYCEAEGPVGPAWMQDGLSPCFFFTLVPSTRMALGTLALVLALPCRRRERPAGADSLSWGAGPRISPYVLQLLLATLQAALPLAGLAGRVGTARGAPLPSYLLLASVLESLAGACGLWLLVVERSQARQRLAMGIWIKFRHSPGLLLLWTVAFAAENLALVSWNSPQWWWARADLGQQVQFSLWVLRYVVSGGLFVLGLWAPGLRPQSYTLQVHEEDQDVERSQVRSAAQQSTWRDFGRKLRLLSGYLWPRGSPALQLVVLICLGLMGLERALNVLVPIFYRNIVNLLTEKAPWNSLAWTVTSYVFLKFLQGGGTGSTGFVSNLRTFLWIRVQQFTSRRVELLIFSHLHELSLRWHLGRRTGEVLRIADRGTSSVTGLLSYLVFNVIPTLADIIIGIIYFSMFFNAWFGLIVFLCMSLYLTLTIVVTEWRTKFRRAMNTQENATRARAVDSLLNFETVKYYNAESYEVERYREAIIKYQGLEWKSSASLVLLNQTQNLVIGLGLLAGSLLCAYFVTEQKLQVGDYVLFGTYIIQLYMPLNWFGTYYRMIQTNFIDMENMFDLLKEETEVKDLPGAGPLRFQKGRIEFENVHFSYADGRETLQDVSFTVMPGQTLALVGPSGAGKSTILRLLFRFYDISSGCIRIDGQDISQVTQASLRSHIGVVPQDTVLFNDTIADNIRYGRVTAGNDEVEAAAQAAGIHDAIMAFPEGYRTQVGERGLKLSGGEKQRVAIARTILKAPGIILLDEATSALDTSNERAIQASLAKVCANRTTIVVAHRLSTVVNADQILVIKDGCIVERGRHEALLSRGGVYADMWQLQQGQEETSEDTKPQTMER

For `Cc1cc(C)c(NC(=O)NC(=O)C(Cl)(Cl)Cl)c(C)c1`, in [1], the percent of DMSO control GFP was 103% (inactive). For the same compound, the GFP response vs DMSO in [2] was 97.2% (inactive); in assay [4], 90.7% (inactive). For the same compound, the percent response of DMSO control in [3] is 101% (inactive). The GFP response, % of DMSO in [5] is 94.2% (inactive). For the same compound, the double positive events in [6] is 62.2%. In addition, the vesicle binding response in assay [6] was 464% (inactive). The inhibition – broadly, the change of the read-out against control, counted positive when it falls – in [7] was 13% (inactive); in assay [11], -8.2% (inactive); in assay [15], -19% (inactive). Further, the superoxide response (% of plate) in [8] was 97.8% (inactive). Also, the aptamer binding inhibition in [9] is 4% (inactive). The response was -6.36% (inactive) in assay [10] and 13.6% (inactive) in assay [12]. In addition, in assay [13], the binding (% of control) was 96.9% (inactive). Moreover, in assay [14], the efflux inhibition (fraction of control) is -0.04 (inactive). In [16], the differentiation response is 0.24% (inactive).
In the case of `CC12CCCCN1CCCc1c2[nH]c2ccccc12` (stereo not given), the percent of DMSO control GFP in assay [1] is 99.6% (inactive). Further, the GFP response vs DMSO was 105% (inactive) in assay [2] and 82.8% (inactive) in assay [4]. For the same compound, the percent response of DMSO control in assay [3] was 115% (inactive). In addition, the GFP response, % of DMSO in assay [5] is 99.5% (inactive). Further, the double positive events in [6] is 61.3%. Moreover, in assay [6], the vesicle binding response is 149% (inactive). Also, the inhibition in assay [7] was -22.2% (inactive); in assay [11], 3.51% (inactive); in assay [15] it was -49% (inactive). In assay [8], the superoxide response (% of plate) was 99.9% (inactive). The aptamer binding inhibition in assay [9] is -6% (inactive). For the same compound, the response in [10] is 8.33% (inactive); in [12], 0.15% (inactive). Moreover, the binding (% of control) in assay [13] is 112% (inactive). Further, the efflux inhibition (fraction of control) in [14] was -0.2 (inactive). The differentiation response in assay [16] was 11% (inactive).
For the compound `Cc1ccc(C2CC(c3cccs3)=NN2C(=O)c2ccco2)o1` (stereo not given), the percent of DMSO control GFP in assay [1] is 92.6% (inactive). The values for the GFP response vs DMSO in assay [2] and in assay [4] were 87.6% (inactive) and 82.8% (inactive), respectively. Further, the percent response of DMSO control in assay [3] is 89.3% (inactive). Moreover, the GFP response, % of DMSO in assay [5] was 87% (inactive). In assay [6], this compound had a double positive events of 62.2%. The vesicle binding response in assay [6] was 135% (inactive). The inhibition in assay [7] was 2.93% (inactive); in assay [11] it was -17.3% (inactive); in assay [15], -1% (inactive). For the same compound, the superoxide response (% of plate) in assay [8] is 106% (inactive). The aptamer binding inhibition in assay [9] is -1% (inactive). Besides, the response was -25.7% (inactive) in assay [10] and -7.57% (inactive) in [12]. In assay [13], the binding (% of control) is 107% (inactive). In addition, the efflux inhibition (fraction of control) in assay [14] was 0.275 (inactive). The differentiation response in assay [16] is 1.28% (inactive).
`CS(=O)(=O)c1cccc(C(=O)Oc2ccccc2)c1`: the percent of DMSO control GFP in assay [1] is 104% (inactive). Moreover, the figures for the GFP response vs DMSO in assay [2] and in assay [4] were 97.2% (inactive) and 82.8% (inactive), respectively. Further, in assay [3], the percent response of DMSO control is 106% (inactive). Besides, the GFP response, % of DMSO in assay [5] was 101% (inactive). Besides, in assay [6], the double positive events is 60.5%. Further, in assay [6], the vesicle binding response is 76.6% (inactive). Also, the inhibition in assay [7] was 9.92% (inactive); in assay [11], -4.57% (inactive); in [15], 3% (inactive). Further, the superoxide response (% of plate) in assay [8] is 99% (inactive). For the same compound, the aptamer binding inhibition in assay [9] is 3% (inactive). For the same compound, the response in [10] was -8.78% (inactive); in assay [12], -0.27% (inactive). The binding (% of control) in assay [13] is 100% (inactive). Besides, the efflux inhibition (fraction of control) in assay [14] was -0.1 (inactive). Moreover, the differentiation response in [16] was 10% (inactive).
For the compound `CCOC(=O)C1=C2c3ccc4ccccc4c3CC(C)(C)N2C(=O)C1=O`, in assay [1], the percent of DMSO control GFP was 104% (inactive). Further, the GFP response vs DMSO in assay [2] was 93% (inactive); in assay [4] it was 78.6% (inactive). Further, the percent response of DMSO control in assay [3] is 99.6% (inactive). The GFP response, % of DMSO in assay [5] is 85.1% (inactive). In assay [6], the double positive events was determined as 62%. The vesicle binding response in [6] is 205% (inactive). For the same compound, the inhibition in assay [7] is -4.52% (inactive); in assay [11] it was 1.16% (inactive); in [15] it was -3% (inactive). The superoxide response (% of plate) in assay [8] is 114% (inactive). Also, the aptamer binding inhibition in assay [9] is 3% (inactive). The response in [10] was 7.03% (inactive); in assay [12] it was -4.69% (inactive). Also, the binding (% of control) in assay [13] is 96.8% (inactive). The efflux inhibition (fraction of control) in assay [14] was -0.17 (inactive). The differentiation response in [16] is -8.8% (inactive).
